Among all 330,000 compounds or so, about 5,800 (1.8%) were called active. The sample holds actives, similar compounds and a random draw of the others, so the mix is not that of the screen.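 The calls were made as follows: active = inhibition above about 50% at the single tested dose (limit read from the data); inactive = the rest.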

The text below walks through data of PubChem BioAssay AID2599 (Sanford-Burnham Center for Chemical Genomics, 2010).

In this assay the target is Sentrin-specific protease 6 (Homo sapiens) (UniProt Q9GZR1). The experiment in a line: inhibition of human SENP6 catalytic domain – biochemical, luminescence, uHTS, primary screen (AID 2599).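 Also: plate controls were DMSO wells with enzyme for no effect and DMSO wells lacking enzyme for full effect.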 Particulars: Recombinant SENP6 catalytic domain, aminoluciferin luminescence; at 10 µM; active compounds read high.
Sentrin-specific protease 6 (Homo sapiens), sequence (Q9GZR1 628-1112 limits assumed): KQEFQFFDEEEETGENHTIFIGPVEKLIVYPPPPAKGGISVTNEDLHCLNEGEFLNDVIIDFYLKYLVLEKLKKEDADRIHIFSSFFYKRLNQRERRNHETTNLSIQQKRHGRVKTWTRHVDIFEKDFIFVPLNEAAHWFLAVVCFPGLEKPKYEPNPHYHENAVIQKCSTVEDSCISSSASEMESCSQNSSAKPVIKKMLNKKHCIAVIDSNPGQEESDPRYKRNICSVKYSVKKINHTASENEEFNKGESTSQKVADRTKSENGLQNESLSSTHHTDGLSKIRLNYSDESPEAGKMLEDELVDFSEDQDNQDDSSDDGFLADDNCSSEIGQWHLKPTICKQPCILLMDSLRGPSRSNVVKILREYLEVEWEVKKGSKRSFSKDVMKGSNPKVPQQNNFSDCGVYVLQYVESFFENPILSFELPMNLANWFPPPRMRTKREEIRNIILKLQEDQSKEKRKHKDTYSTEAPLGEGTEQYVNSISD
Broadly, the inhibition is the relative decrease from the control value, in per cent. Take `Cc1ccc(S(=O)(=O)N(C)C)cc1NC(=O)C(C)OC(=O)c1ccc2ccccc2n1` (stereo unspecified): the inhibition is -0.065% (inactive).

Turning to `Cn1cccc1C(=O)OCC(=O)c1ccc(Br)s1`, the inhibition is 80.6% (active). Take `O=C1CC(c2ccccc2)=NN1c1ccc([N+](=O)[O-])cc1`: the inhibition was 75.3% (active). On to `C=CCNC(=S)N1CCN(CCN=Cc2c(C)[nH]n(-c3ccc([N+](=O)[O-])cc3)c2=O)CC1`, for which the inhibition was 1.69% (inactive). As for `COc1cccc(OCC(O)CNC(=O)c2oc3c(C)c(C)ccc3c2C)c1` (stereo unspecified), the figure is 95.6% (active); as for `CCN(CC)S(=O)(=O)c1ccc(N2CC(C(=O)NCc3cccnc3)CC2=O)cc1` (stereo unspecified), -2.04% (inactive). For the compound `CN(CCO)c1ccc(/C=N/Nc2nncc3ccccc23)cc1`, the inhibition is 96.7% (active).

Take `COc1ccc(C(=O)Nc2cccc(NC(=O)c3ccc(OC)cc3OC)n2)c(OC)c1`: the inhibition was -18% (inactive). In the case of `O=C(c1ccc(F)cc1)n1c(=S)nc2ccccn21`, the inhibition is 71.7% (active). Take `Cc1c(Cl)c([N+](=O)[O-])nn1CC(=O)NCC1CCCO1` (stereo unspecified): the inhibition was -2.16% (inactive). With `COc1ccc(S(=O)(=O)NCC(=O)NC2CC2)cc1OC`, the inhibition was -8.69% (inactive). `N=c1oc2ccccc2cc1C(=O)NCc1ccccc1`: the inhibition is -3.97% (inactive). As for `O=C(O)c1cc(Cl)c(Cl)cc1C(=O)Nc1cccc2ncccc12`, the inhibition was 57% (active). `Cc1ccc(S(=O)(=O)N(c2cccc(C)c2)C2CCS(=O)(=O)C2)cc1` (stereo unspecified): the inhibition is 7.06% (inactive). With `COc1ccc(Br)cc1C(=O)NC(=S)Nc1cc(-c2nc3ccccc3[nH]2)ccc1C`, the inhibition is 6.04% (inactive). Then `Cc1onc(C(=O)Nc2ccc3c(c2)OCO3)c1[N+](=O)[O-]`, with 0.864% (inactive); and `Cc1cc(C(=O)Cn2cnc3cc([N+](=O)[O-])ccc3c2=O)c(C)n1CC1CCCO1` (stereo unspecified), with -13.2% (inactive). Then `CC(C)C(=O)NC(NC(=S)NC1CCS(=O)(=O)C1)C(Cl)(Cl)Cl` (stereo unspecified), with -19.9% (inactive); and `CNc1nc(Nc2ccc(C)c(Cl)c2)nc(N)c1[N+](=O)[O-]`, with 99.7% (active).

As for `COc1ccc(CNC(=O)C(c2ccc(O)cc2)N(Cc2ccco2)C(=O)c2snc(C(N)=O)c2N)cc1` (stereo unspecified), the inhibition was -5.39% (inactive). Regarding `Cc1cccc(NC(=O)COc2ccc(Br)cc2C)n1`, the inhibition is 69.2% (active). Take `Cc1ccc(SC(CC(=O)c2ccc(C(C)(C)C)cc2)C(=O)O)cc1` (stereo unspecified): the inhibition was -11.7% (inactive). Regarding `COc1ccc(C(=O)Nc2ccc3c(c2)OCO3)cc1OC`, the inhibition is 80.8% (active). For the compound `CCOc1ccccc1C(=O)NC1CC2CCCC(C1)N2Cc1ccccc1` (stereo unspecified), the inhibition was 7.09% (inactive). Then `CCCCN1C(N)=NC[C@@H]1CC1CCCCC1`, with -9.84% (inactive); and `CCc1cccc(NC(=O)COC(=O)C2CCN(c3ccc(C(F)(F)F)cn3)CC2)c1`, with 33.7% (inactive); and `Cc1ccc(N2C(=O)C(NC(=O)c3c(F)cccc3F)(C(F)(F)F)C3=C2CC(C)(C)CC3=O)cc1` (stereo unspecified), with -5.98% (inactive).

Turning to `CC1(C)OC(=O)C(=CNC(CO)C(=O)O)C(=O)O1` (stereo unspecified), the inhibition is -15.5% (inactive). For the compound `COc1ccccc1CC(=O)Nc1ccc(F)cc1F`, the inhibition was -5.72% (inactive). On to `CCCC(=O)N(CCN1CCOCC1)c1nc2ccc(OCC)cc2s1`, for which the inhibition is -4.24% (inactive). For `O=C(Nc1ccnn1C1CCN(Cc2cccc(OCCO)c2)CC1)C1CCCC1`, the inhibition was -17.8% (inactive). As for `CCN1C(=O)c2cccc3c(S(=O)(=O)Nc4ccccc4O)ccc1c23`, the figure is -9.84% (inactive). Then `O=C(NNS(=O)(=O)c1ccccc1C(F)(F)F)c1cc2ncc(C(F)(F)F)cc2s1`, with 4.2% (inactive). As for `CC(Sc1ccccc1F)C(=O)Nc1cccc(S(=O)(=O)N2CCOCC2)c1` (stereo unspecified), the figure is -4.45% (inactive); as for `Cc1ccc(S(=O)(=O)C(C#N)c2nc3ccccc3nc2N2CCCC2)cc1C` (stereo unspecified), 75.9% (active).

Consider `COc1ccccc1C(=O)Nn1cnnc1`, for which the inhibition was -21.9% (inactive). Consider `O=c1ccnc(Nc2ccc(Cl)cc2)[nH]1`, for which the inhibition was -2.45% (inactive). In the case of `COc1ccc(OC)c(C(=O)c2coc3ccc(OC)cc23)c1`, the inhibition was -18.1% (inactive). Consider `Cc1ccc(NC(=O)C2CC2)cc1S(=O)(=O)N1CCOCC1`, for which the inhibition was -10.6% (inactive). For `CCN(CC)CCn1c(/N=C/c2cc(Br)ccc2O)nc2ccccc21`, the inhibition is 5.27% (inactive).

As for `CCOc1ccc(CN2CCN(Cc3ccc4cc(F)ccc4n3)CC2CCO)cc1` (stereo unspecified), the inhibition is 9.04% (inactive). Take `CCC(CO)Oc1cc(NC(=O)c2cccc(F)c2)c2ncn(C(C)C)c2c1` (stereo unspecified): the inhibition is -22.5% (inactive).

As to `O=C(Nc1nnc(C2CC2)s1)c1ccccn1`, the inhibition was 69.2% (active). Then `Fc1c(F)c(C(F)(F)F)c(F)c(F)c1N1CCN(c2ccc3nnc(C(F)(F)F)n3n2)CC1`, with 3.56% (inactive); and `O=C(CCCN1C(=O)c2ccccc2C1=O)Oc1ccc(Cl)cc1`, with 1.14% (inactive); and `CCOC(=O)c1cccc(NC(=O)CCOc2ccccc2)c1`, with -8.69% (inactive). Consider `COc1cc(/C=C/C(=O)OCC(=O)N2CCOCC2)ccc1OCC#N`, for which the inhibition is 2.81% (inactive). As to `Cc1c(NC(=O)C(C)OC(=O)c2ccccc2O)c(=O)n(-c2ccccc2)n1C` (stereo unspecified), the inhibition was -6.6% (inactive).

Take `O=S(=O)(NC1CCCCC1)c1ccc(F)c2ccccc12`: the inhibition was -13.8% (inactive). As for `CCN(c1ccccc1)S(=O)(=O)c1cccc(C(=O)NCc2ccccc2CN2CCOCC2)c1`, the inhibition was -16.6% (inactive). Regarding `Cc1ccc(S(=O)(=O)N2CCN(c3ncnc4ccccc34)CC2)cc1`, the inhibition is -8.22% (inactive). Then `CCC(C)Cn1c(O)cc2nn(-c3nc4ccccc4s3)c(=O)c-2c1C` (stereo unspecified), with -3.5% (inactive). As for `O=C(Nc1ccccc1)O/N=C1/CCCc2occc21`, the figure is -12.8% (inactive); as for `O=C(N/N=C\c1cc(Br)c(Br)o1)C1COc2ccccc2O1` (stereo unspecified), -7.15% (inactive); as for `COc1ccc(CNC(=O)COC(=O)c2c(C)nn(-c3ccccc3)c2C)cc1OC`, -8.11% (inactive). Regarding `O=C(NNc1cc(Cl)cc(Cl)c1)c1c(F)cccc1Cl`, the inhibition is -9.66% (inactive).

In the case of `O=C(NCc1cccnc1)c1cccc(-c2cc3ccccc3oc2=O)c1`, the inhibition was -7.83% (inactive).

For `CCOc1ccc(NC(=O)COc2ccc(S(=O)(=O)N3CCCC3)cc2)cc1`, the inhibition is -19.8% (inactive).

For `COc1ccc(NC(=O)Nc2cccc3cccnc23)cc1`, the inhibition was 80.7% (active). As for `CC(=O)Oc1ccc(-c2nc3c(C)cccc3c(=O)o2)cc1`, the inhibition was 13.4% (inactive).

Regarding `CSc1cccc(NC(=S)N(C(C)C)C(C)c2ccccn2)c1` (stereo unspecified), the inhibition is 4.01% (inactive). Take `O=C(CN1CCCCC1)Nc1ccccc1C(=O)NC1CC1`: the inhibition was -13.9% (inactive).

As to `COCCNC(=O)CCCN1C(=O)c2ccccc2Sc2ncccc21`, the inhibition was -28.9% (inactive).

With `CN(Cc1ccccc1F)C(=O)C(Cc1ccccc1)NC(=O)c1ccccc1` (stereo unspecified), the inhibition was -9.94% (inactive). With `COc1ccccc1NC(=O)c1c(Br)cnn1C`, the inhibition was -0.608% (inactive). As for `Cc1cccc(-c2noc(-c3ccc(F)cc3)n2)c1`, the figure is 94.2% (active); as for `CCOC(=O)C(NS(=O)(=O)c1ccc(C)cc1)(C(F)(F)F)P(=O)(OCC(C)C)OCC(C)C` (stereo unspecified), 8.36% (inactive); as for `COC(=O)c1sc(NC(=S)NC(=O)c2ccc(C)cc2)nc1C`, -20% (inactive). Then `O=c1cc(Cl)c2ccccc2n1-c1ccccc1`, with -18.3% (inactive); and `Cc1nc(N)c(Br)c(C)c1Br`, with 0% (inactive); and `Cc1ccc(OC(=O)c2cc3ccccc3o2)cc1`, with 72.6% (active).

For the compound `COc1ccccc1NC(=O)CSc1nnc(-c2ccoc2C)n1CCc1ccccc1`, the inhibition is -3.86% (inactive). As to `COc1ccc2cc(C(=O)C3CCCN(C(=O)c4sc(C)nc4C)C3)ccc2c1` (stereo unspecified), the inhibition was -16.8% (inactive). On to `COC(=O)N/N=C/c1ccc(/C=N/NC(=O)OC)cc1`, for which the inhibition is -17.5% (inactive).

As to `COc1ccc(/C=N/NC(=O)c2cc(-c3cccc(C)c3)nc3ccccc23)cc1O`, the inhibition was 4.88% (inactive). With `CC(OC(=O)C1CC(=O)N(Cc2ccccc2)C1)C(=O)Nc1ccccc1[N+](=O)[O-]` (stereo unspecified), the inhibition was -19.9% (inactive). On to `CN(c1ccc2nc3ccccc3c(=O)n2n1)C1CCCCC1`, for which the inhibition was 93.7% (active).

`O=C(/C=C/c1ccc([N+](=O)[O-])o1)NNC(=O)c1ccc(F)cc1`: the inhibition was -1.45% (inactive). Then `Brc1ccc2nc(N3CCCC3)sc2c1`, with 75.4% (active); and `CN(Cc1nc2ccccc2s1)C(=O)c1ccc(F)cc1`, with 2.3% (inactive); and `Cc1ccc(NC(=O)CS(=O)CC(=O)N(c2ccccc2)C(C)C(=O)NC2CCCC2)cc1` (stereo unspecified), with -5.91% (inactive). On to `O=C(Nc1ccccc1)c1ccc2c(c1)OCCCO2`, for which the inhibition is 86.7% (active).

In the case of `O=S(=O)(Cc1nnnn1-c1ccccc1)c1ccccc1`, the inhibition is 6.33% (inactive).

Consider `O=C(CN1CCCSc2ccccc21)N1CCN(S(=O)(=O)c2cccc(F)c2)CC1`, for which the inhibition was -22.3% (inactive).

As for `Cc1ccc(S(=O)(=O)NCC(=O)N(CC(=O)NC2CCCCC2)Cc2ccco2)cc1`, the inhibition is 1.15% (inactive). As for `O=C(COC(=O)c1c2c(nc3ccccc13)CCCC2)c1ccc(Br)s1`, the figure is -21.7% (inactive); as for `COc1cc(/C=N/Nc2nn3cnnc3c3ccccc23)cc(OC)c1OC`, 2.31% (inactive).

In the case of `CCN1C(=O)c2cccc3c(N)ccc1c23`, the inhibition is 80.3% (active). On to `CN(C(=O)CSc1nncc2ccccc12)C1CCCCC1`, for which the inhibition was -34.7% (inactive). In the case of `O=C(NCC(c1ccco1)N1CCc2ccccc2C1)c1ccccc1Cl` (stereo unspecified), the inhibition is -27.1% (inactive). `O=C(CSc1nc2[nH]ncc2c(=O)[nH]1)Nc1ccc(F)cc1`: the inhibition is -4.08% (inactive).

Consider `COc1cc(NC(=O)COC(=O)c2ccc([N+](=O)[O-])s2)cc(OC)c1OC`, for which the inhibition is 68.2% (active). For the compound `Cc1ccc2nc(-c3ccc(Br)cc3)cn2c1`, the inhibition is 89.9% (active). With `CC(C)[C@H](NC(=O)N1CC(=O)Nc2ccccc21)C(=O)N[C@@H](Cc1c[nH]c2ccccc12)C(=O)O`, the inhibition is -5.26% (inactive).

Turning to `CCC1(CC)NC(=O)N(CC(=O)OCC(=O)c2cc(C)c(C)cc2C)C1=O`, the inhibition was -10.6% (inactive). Turning to `Cc1ccc(NC(=O)CCOc2ccccc2)cc1S(=O)(=O)Nc1ccccc1Cl`, the inhibition was 1.1% (inactive).
